Our source for the growth values is PubChem BioAssay (NCI).

Molecules are shown by their SMILES. Several values for one entry are separate records, joined by “and”; a condition that tells them apart may be missing. Equal entries are not always repeated. About 83,000 compounds went through this panel and 20% of them were active in at least one assay; those are over-represented in the sample as a whole.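 Results are percent growth after 48 hours of single-concentration exposure. 100 means growth as in untreated cells, lower positive values show inhibition; negative values down to -100 show cell death.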 Activity calls are given as the source filed them. How the source made its calls: active means growth percent below 10; inactive means the rest.

Test in all cases: NCI-60 one-dose screen, 48 h (100 = growth as untreated, 0 = no growth, -100 = all killed)
Common to all, as to details: 10 µM unless noted

The test system of test [1] is DU-145 prostate.
In test [2] the test system is K-562 leukemia.
Test [3] relates to MALME-3M melanoma.
Test [4] has as its system MDA-MB-231 breast.
Test [5] relates to RXF 393 renal.
Test [6] has as its system SF-268 CNS.
Test [7] relates to SF-295 CNS.
In test [8] the test system is SF-539 CNS.
Test [9] has as its system UACC-257 melanoma.
Test [10] has as its system M14 melanoma.

In the case of `Cc1ccccc1Nc1nnc(-c2c[nH]c3ccccc23)o1`, the growth was 26.4% (inactive) in [1]; 7.28% (active) in [2]; 33.5% (inactive) in [3]; 26.9% (inactive) in [4]; -4.44% (active) in test [5]; 59% (inactive) in [6]. The growth in test [7] was 8.71% (active); in test [8], -25.9% (active); in [9], 49.7% (inactive); in [10], 6.24% (active).
Turning to `O=C(CCl)Nc1ccc(C(=O)/C=C/c2cc3ccccc3nc2Cl)cc1`, the growth is -84.1% (active) and 46.7% (inactive) in test [1]; -59.7% (active) and 28.6% (inactive) in test [2]; -87.2% (active) and 48.9% (inactive) in [3]; -91.6% (active) and 63.6% (inactive) in [4]; -85.3% (active) and 36.2% (inactive) in test [5]; -15.5% (active) and 29.3% (inactive) in test [6]. The growth in [7] is -25.5% (active) and 42.3% (inactive); in test [8] it was -99.1% (active) and 13.3% (inactive); in test [9], 24.4% (inactive) and 58.7% (inactive); in test [10] it was -62.3% (active) and 42.9% (inactive).
Regarding `CCCCCCCCc1ccc(C(=O)Nc2ccc(C)c(OP(=O)(O)O)c2)cc1`, the growth in test [1] was 101% (inactive); in test [2], 87% (inactive); in [3] it was 102% (inactive); in [4], 97.3% (inactive); in test [5], 113% (inactive); in test [6], 83.1% (inactive). For the same compound, the growth in [7] was 91.2% (inactive); in test [8] it was 93.4% (inactive); in [9], 102% (inactive); in [10], 106% (inactive).
With `COc1ccc(NC(=O)CSc2nnc(-c3ccc(-c4nc5ccccc5[nH]4)cc3)o2)cc1`, the growth is 5.8% (active) in test [1]; 22.2% (inactive) in test [2]; 10.2% (inactive) in test [3]; 19.2% (inactive) in [4]; -54.4% (active) in test [5]; 49.6% (inactive) in test [6]. Further, the growth in test [7] is 74.8% (inactive); in [8], -86.6% (active); in test [9], 36.4% (inactive); in test [10] it was 1.64% (active).
For the compound `COc1cc(CNC(=O)C[C@H](C)CCC=C(C)C)ccc1OCc1cn(-c2ccccc2F)nn1`, the growth in test [1] was 102% (inactive); in test [2], 81.6% (inactive); in test [3], 78.3% (inactive); in test [4], 66.8% (inactive); in [5], 38.4% (inactive); in test [6] it was 58.9% (inactive). Further, the growth was 45.2% (inactive) in [7], 44.6% (inactive) in [8], 94% (inactive) in test [9] and 94.8% (inactive) in test [10].
`CC(=O)c1ccc2c(N)c(C(=O)Nc3ccc(C(F)(F)F)cc3)sc2n1`: the growth in [1] was 82.2% (inactive); in test [2] it was 20% (inactive); in test [3], 26.4% (inactive); in [4], 68.3% (inactive); in test [5], 85.8% (inactive); in [6], 85.2% (inactive). The growth is 38.1% (inactive) in test [7], 71.1% (inactive) in [8], 59.5% (inactive) in test [9] and 58.3% (inactive) in test [10].
Turning to `CS(=O)(=O)Nc1cncc(-c2ccc3ncnc(NCc4ccccc4)c3c2)c1`, the growth in [1] was 55.2% (inactive); in test [2], 33.6% (inactive); in test [3] it was 27.8% (inactive); in test [4], 40% (inactive); in test [5] it was 35.6% (inactive); in test [6], 31.7% (inactive). For the same compound, the growth was 42.8% (inactive) in test [7], 23.9% (inactive) in test [8], 74.5% (inactive) in test [9] and 49% (inactive) in test [10].
As to `COc1ccc(N=Nc2c(N)nn3c(-c4cc5ccccc5oc4=O)ccnc23)cc1`, the growth in [1] was 61.9% (inactive); in [2], 51.5% (inactive); in [3], 49.3% (inactive); in [4], -3.18% (active); in [5] it was 10.1% (inactive); in test [6], 57.8% (inactive). Besides, the growth in test [7] was 34.5% (inactive); in test [8], 15.2% (inactive); in test [9], 88.4% (inactive); in test [10] it was 59.5% (inactive).
Regarding `N#C/C(=C/c1ccc(Cl)cc1)c1nnc(NC(=O)c2ccc(-n3c(=O)[nH]c4ccccc4c3=O)cc2)s1`, the growth in test [1] is 85.1% (inactive); in test [2] it was 99% (inactive); in test [3] it was 68.2% (inactive); in [4] it was -5.08% (active); in test [5] it was 20.1% (inactive); in test [6], 73.2% (inactive). The growth was 96.3% (inactive) in test [7], 24.1% (inactive) in test [8], 102% (inactive) in test [9] and 78.8% (inactive) in test [10].
Regarding `O=S(=O)(c1nc(-c2ccc(Br)cc2)oc1-c1ccc(Cl)cc1)N1CCCC(O)C1` (stereo not given), the growth in test [1] was 72.6% (inactive); in [2], 33.8% (inactive); in test [3], 74.8% (inactive); in test [4] it was 60% (inactive); in test [5] it was 51.3% (inactive); in test [6], 63% (inactive). For the same compound, the growth in test [7] is 58.1% (inactive); in [8], 84.5% (inactive); in test [9], 80.3% (inactive); in test [10], 69.7% (inactive).
As for `O=C(CSc1nnc(-c2ccc(-c3nc4ccccc4[nH]3)cc2)o1)Nc1ccccc1`, the growth was 4.85% (active) in test [1]; 33.1% (inactive) in test [2]; 93.3% (inactive) in [3]; -14.5% (active) in [4]; -1.42% (active) in test [5]; 45.7% (inactive) in test [6]. In addition, the growth in [7] was 94.2% (inactive); in test [8] it was 46.7% (inactive); in test [9] it was 103% (inactive); in test [10], 60.3% (inactive).
Consider `CC(C)(C)C(=O)C1CC(C#N)=C2C=Cc3c(ccc4ccccc34)N21` (stereo not given), for which the growth is 102% (inactive) in test [1]; 85.4% (inactive) in test [2]; 102% (inactive) in test [3]; 80.7% (inactive) in [4]; 91.8% (inactive) in [5]; 83.1% (inactive) in [6]. The growth in test [7] is 83.4% (inactive); in [8], 67.4% (inactive); in test [9] it was 84.7% (inactive); in test [10], 105% (inactive).
Turning to `CCc1ccc(SC2c3cc(OC)ccc3Oc3nc(N)c(C#N)c(N)c32)cc1` (stereo not given), the growth in test [1] was 3.29% (active); in test [2] it was 0.578% (active); in test [3], -55.2% (active); in test [4], -41.4% (active); in test [5], -61.8% (active); in test [6], -4.75% (active). The growth in test [7] was -58.8% (active); in test [8], -62.1% (active); in test [9], -9.43% (active); in [10], -14.1% (active).
